Data as given in PubChem BioAssay (Tox21).
A number with no mark means an inactive call. Calls come from the whole dose curve; as a rule, active = well fitted curve in the direction sought with a large enough effect in the repeat runs; inconclusive = weak or mixed curves; inactive = flat fitted curve, though single readings scatter.

Assay: qHTS assay to test for compound auto fluorescence at 590 nm (red) in HEK293 cells (AID 720679)
Settings: red autofluorescence 540/590 nm; series mostly up to 91.3 µM; fluorescence, % of fluorescent control: at the top concentration
Method in brief: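 We plated HEK293 cells in 10% dialyzed FBS medium, let them adhere for 4-5 hr, then added 23 nL compound. Overnight at 37C and 5% CO2 preceded fluorescence measurement at 540/590nm.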
% is set by controls: 0 for no effect and ±100 for the full control effect.

Row | Compound | fluorescence, % of fluorescent control
1 | O=CCCc1ccccc1 | 0.0475%
2 | CC1=C2[C@H](/C=C(\C)C(=O)O)CC[C@@H](C)[C@H]2CC1 | 0.342% [at 95.7 µM]
3 | CCOc1ccc(NC(N)=O)cc1 | -0.0602%
4 | COc1ccc2nc(NC(=O)Nc3ccccc3)sc2c1 | 0.459% [at 46 µM]
5 | CCC/C=C/CO | -0.0058%
6 | CN1C(=O)CC(c2ccccc2)C1=O (stereo not given) | 1.18% [at 46 µM]
7 | Cc1ccc(C(C)C)cc1O | -0.301%
8 | Cc1c[nH]c(=S)[nH]c1=O | 0.0161%
9 | CC1=NN(c2cc(Cl)c(S(=O)(=O)O)cc2Cl)C(=O)C1N=Nc1ccc(S(=O)(=O)O)cc1 (stereo not given) | 0.0174%
10 | CCOc1ccc(OCC)c(Cl)c1 | 0.35%
11 | CCCCN1C[C@H](O)[C@@H](O)[C@H](O)[C@H]1CO | -0.327% [at 46 µM]
12 | CN1CCC[C@@H]1Cc1c[nH]c2ccc(CCS(=O)(=O)c3ccccc3)cc12 | 0.0724% [at 46 µM]
13 | CC1CN(c2ccccc2)NC1=O (stereo not given) | -0.214%
14 | CC(C)=CCCC(C)CCOC=O (stereo not given) | -0.0374%
15 | CCOC(=O)CS | -0.008% [at 95.7 µM]
16 | Cc1cc2c(s1)Nc1ccccc1N=C2N1CCN(C)CC1 | -0.0879% [at 46 µM]
17 | O=C1CCCCC1C1CCCCC1 (stereo not given) | -0.0673%
18 | CCC(=O)c1ccc2c(c1)N(CCCN(C)C)c1ccccc1S2 | 0.247% [at 46 µM]
19 | CCOc1ccc(NS(=O)(=O)c2ccc(N)cc2)nn1 | 0.439% [at 46 µM]
20 | Cn1cnc2c(F)c(Nc3ccc(Br)cc3Cl)c(C(=O)NOCCO)cc21 | -0.0249% [at 46 µM]
21 | CCCCCCCCCCCCCCCCOP(=O)([O-])OCC[N+](C)(C)C | 0.76% [at 46 µM]
22 | CCN(CCCc1ccccc1)CCCc1ccccc1 | -0.195% [at 18.6 µM]
23 | CCCCCCCCCCCCOCCOS(=O)(=O)O | 0.036%
24 | CCNCCO | -0.259%
25 | O=C(CC(=O)C(F)(F)F)c1ccccc1 | 0.273% [at 95.7 µM]
